Among all 16,000 compounds or so, about 5,700 (36%) were called active. Not shown: some 24% with an inconclusive outcome. The list shows a part of the results. Unmarked numbers belong to inactive results. Calls come from the whole dose curve; as a rule, active = well fitted curve in the direction sought with a large enough effect; inconclusive = small, poorly fitted or top-dose-only effect, or effect the other way; inactive = no such curve, though single readings can be large or run the other way.

From PubChem BioAssay AID1851 (National Center for Advancing Translational Sciences (NCATS), 2009) come the findings set out here.
% is set by controls: 0 for no effect and ±100 for the full control effect.

The target in the test is Cytochrome P450 1A2 (Homo sapiens) (UniProt P05177). Kind of test: Cytochrome panel assay with activity outcomes. Particulars: recombinant CYP, pro-luciferin dealkylation, luminescence, p450-cyp1a2; series mostly up to 57.1 µM; activity, negative = inhibition: at the top concentration.
Cytochrome P450 1A2 (Homo sapiens), sequence (P05177 whole entry, looked up): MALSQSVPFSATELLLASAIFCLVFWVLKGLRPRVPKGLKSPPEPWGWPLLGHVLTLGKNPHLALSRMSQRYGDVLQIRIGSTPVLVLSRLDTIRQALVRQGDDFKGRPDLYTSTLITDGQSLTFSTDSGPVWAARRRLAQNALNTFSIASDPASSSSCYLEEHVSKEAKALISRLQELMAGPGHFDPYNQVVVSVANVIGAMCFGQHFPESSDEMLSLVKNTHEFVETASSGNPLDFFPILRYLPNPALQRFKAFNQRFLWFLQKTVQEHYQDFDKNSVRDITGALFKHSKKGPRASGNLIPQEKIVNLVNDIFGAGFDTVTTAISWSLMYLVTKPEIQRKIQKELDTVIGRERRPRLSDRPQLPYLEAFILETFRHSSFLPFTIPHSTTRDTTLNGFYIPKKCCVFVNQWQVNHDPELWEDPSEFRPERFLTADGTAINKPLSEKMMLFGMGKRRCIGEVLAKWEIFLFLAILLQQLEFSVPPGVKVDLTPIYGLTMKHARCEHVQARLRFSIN
For the compound `NCS(=O)(=O)O`, the activity, negative = inhibition was -5.62% [at 2.29 µM].

Consider `C#CCCCO/N=C1/C[C@@H](O)[C@@H](O)[C@@H]2[C@@H]3C(=O)N(CC)C(=O)[C@H]3CC[C@@H]12`, for which the activity, negative = inhibition was -3.56% [at 11.4 µM]. What is called AC50 is the midpoint of the concentration-response curve, whichever way the signal moves. With `COc1ccc2cc(CCNC(=O)C3CC3)c(=O)[nH]c2c1`, the AC50 was 12600 nM (active). For the compound `CN(C)C(=O)c1ccc(-c2cncnc2N2CCNCC2)cc1`, the “activity, negative = inhibition” value is 0.554%. The same measure, in the same setting: the figure for `ClC(Cl)(Cl)C(N1CCN(c2ccccc2)CC1)N1CCN(c2ccccc2)CC1` is -14.9% [at 2.29 µM]; for `CC(=O)Nc1ccccc1C(=O)C(=O)O` it is -3.38%. Take `COc1cc2cc3c(N)c(C(=O)Nc4sc(C)c(C)c4C#N)sc3nc2cc1OC`: the “activity, negative = inhibition” value is -27.6%. For `Fc1ccc(Nc2ncnc3ccc(-c4ccoc4)cc23)cc1`, the AC50 is 1000 nM (active). Take `CCN1/C(=C/c2ccc3cccc(C)c3[n+]2CC)Sc2ccccc21`: the AC50 was 14100 nM (active). Still for that read-out and setting: the figure for `CC(=O)c1[nH]c(C)c(C(C)=O)c1C` is 708 nM (active); for `CCOCC(=O)Nc1c(C(=O)Nc2ccccc2OC)oc2ccccc12` it is 398 nM (active); for `CC(=O)N(C)c1nnc(-c2cnccn2)s1` it is 6310 nM (active). Same read-out and setting: for `CN(C)Cc1ccccc1-c1nc(N(C)C)c2ccccc2n1` the value was 1260 nM (active).

Turning to `O=C(NCC1CCC(C(=O)O)CC1)OCc1ccccc1` (stereo not given), the “activity, negative = inhibition” value is -3.85%. On the same count and under the same terms, for `CC(=O)N1CCC[C@@]2(CCN(c3ccccc3)C2)C1` the value was 5.33%. On the same count and under the same terms, the figure for `COc1ccc(Nc2ncc3nc(-c4cccs4)c(=O)n(Cc4cccc(OC)c4)c3n2)cc1` is -8.5%. On to `COc1ccc(C2CC(=O)CC(=O)C2n2cncn2)cc1` (stereo not given), for which the “activity, negative = inhibition” value is -6.41%. For `O=C(O)C/C(=C\c1ccccc1)C(=O)O`, the activity, negative = inhibition was -13% [at 11.4 µM].

Take `O=c1c2ccccc2ncn1CCCSc1ccccc1`: the AC50 is 7080 nM (active). The same measure, in the same setting: the figure for `CCOc1ccc(NC(=O)c2oc3ccccc3c2NC(=O)CC)cc1` is 2000 nM (active).

In the case of `CCN1C(=O)c2cccc3c(NC(=O)c4cccc(N5C(=O)CCC5=O)c4)ccc1c23`, the “activity, negative = inhibition” value is -15.9%.

For the compound `O=C(CN1C(=O)NC2(CCCCCC2)C1=O)N1CCN(S(=O)(=O)c2ccc(Cl)cc2)CC1`, the “activity, negative = inhibition” value was -8.91%. The same measure, in the same setting: the figure for `CC1(C)CC(=O)C2=C(C1)N(Cc1ccccc1)C(=O)C2(O)C(F)(F)F` (stereo not given) is 6.23%. For `Cc1cnc(CNc2ncncc2-c2ccc3c(c2)OCO3)cn1`, the AC50 is 2000 nM (active). As to `Cc1c(CCO)c(=O)n(C)n1C(=O)c1ccc(F)cc1`, the “activity, negative = inhibition” value was 12.2%. On to `N#[N+]c1ccc(Nc2ccccc2)cc1`, for which the activity, negative = inhibition is -12.6% [at 11.4 µM]. Turning to `C[N+]1(C)CCc2cc3c(cc2[C@@H]1[C@@H]1C(=O)Oc2c1ccc1c2OCO1)OCO3`, the AC50 is 1260 nM (active).

In the case of `CC(=O)OC[C@@H]1O[C@@H](O/N=C2/C[C@@H](O)[C@@H](O)[C@@H]3[C@@H]4C(=O)N(C[C@@H]5CCCO5)C(=O)[C@H]4CC[C@@H]23)[C@H](OC(C)=O)[C@H](OC(C)=O)[C@@H]1OC(C)=O`, the activity, negative = inhibition is 5.86% [at 11.4 µM]. On the same count and under the same terms, for `N#Cc1cccc(NC(=O)N2CC[C@@]3(CCCN(C(=O)c4ccco4)C3)C2)c1` the value was -9.82%.

Regarding `CCc1c2c(nc3cccc(C(C)C)c13)-c1cccc(=O)n1C2`, the AC50 is 501 nM (active).

For `CCNC(=O)CSc1nnc(C2CC2)n1-c1ccccc1`, the “activity, negative = inhibition” value was 1%. With `FC(F)(F)c1ccccc1-c1ccc2ncnc(NCc3cccnc3)c2c1`, the AC50 is 1000 nM (active).

For `Cc1cc(C)nc(Nc2n[nH]c(-c3cccc4ccccc34)n2)n1`, the AC50 was 4470 nM (active). For the compound `COc1cccc(/C=N/NC(=O)CO/N=C(\C)c2cccs2)c1OC`, the AC50 is 1410 nM (active). Take `C[C@@H]1CCN=C(N)S1`: the “activity, negative = inhibition” value was 2.78%. For `Cc1cc(C)c2c(-n3cccc3)n[nH]c2n1`, the AC50 was 3550 nM (active).

Regarding `CN(Cc1ccco1)c1ncncc1-c1ccc2c(c1)OCO2`, the AC50 was 200 nM (active). `Cc1ccc2nc(-c3ccccc3)cc(C(=O)NCCCn3ccnc3)c2c1`: the AC50 is 2820 nM (active). On the same count and under the same terms, the figure for `CCc1c(C)c2c(C)[nH]nc2oc1=O` is 5010 nM (active); for `CNc1oc(-c2cccs2)nc1C#N` it is 2240 nM (active). Take `CCS(=O)(=O)Nc1ccc(C2=NN(C(=O)c3ccco3)C(c3ccc(C)cc3)C2)cc1` (stereo not given): the “activity, negative = inhibition” value is -4.87%. Still for that read-out and setting: for `CCCCOC(=O)CCc1c(C)[nH]c(=O)c(C#N)c1C` the value was -29.7%; for `COc1ccc(Cc2nnc(NC(=O)Cn3cnc4c3c(=O)n(C)c(=O)n4C)s2)cc1OC`, 2.87%. On the same count and under the same terms, the figure for `CN1CCc2[nH]nc(-c3n[nH]c4c3CN(C)CC4)c2C1` is -15.6% [at 11.4 µM]. Turning to `CC[C@H](NC(C)C)[C@H](O)c1ccc(O)c(O)c1`, the AC50 is 12600 nM (active). Same read-out and setting: the figure for `Cn1c(=O)c2c3c(sc2n2cnnc12)CCC3` is 8910 nM (active).

As to `CCN(CC)CC#CCOC(=O)[C@@](O)(c1ccccc1)C1CCCCC1`, the AC50 is 3980 nM (active). For the compound `COc1cccc(Cn2c(=O)c(-c3cccc(C#N)c3)nc3cnc(N4CCN(C)CC4)nc32)c1`, the “activity, negative = inhibition” value is -4.7%. Still for that read-out and setting: for `CCOC(=O)CSc1nc2ccccc2c(=O)n1CC1CCC(C(=O)NCc2ccco2)CC1` (stereo not given) the value was 3.61%. Take `COc1ccc(C(=O)N2CCC3(CCCN(C(=O)Nc4cccc(F)c4)C3)CC2)cc1`: the AC50 was 20000 nM (active). Same read-out and setting: for `O=S(=O)(Nc1ccc(Cc2ccncc2)cc1)c1ccc(Br)cc1` the value was 44.7 nM (active).

Take `CCc1ccc(-c2cc(C(F)(F)F)n3nc(C(=O)Nc4cnn(Cc5ccccc5C)c4)cc3n2)s1`: the “activity, negative = inhibition” value is -8.63%. Same read-out and setting: the figure for `N[C@@H](Cc1ccnnc1)C(=O)O` is -10.6% [at 2.29 µM]. Take `CCOC(=O)N/N=C/c1ccc(F)cc1`: the AC50 is 11200 nM (active). As for `O=C(N/N=C/c1ccc(Cl)cc1Cl)c1cccc(F)c1`, the concentration at half-maximal activity (AC50) is 1780 nM (active). With `COc1ccc(-c2csc(NC(=O)Cn3nc(C)cc3C)n2)cc1`, the AC50 was 3160 nM (active).

Turning to `O=C1C=CC(=Nc2cccc3c(N=C4C=CC(=O)O4)cccc23)O1`, the activity, negative = inhibition was -14% [at 11.4 µM]. As for `COc1ccc(C(=O)Nc2ccc3c(c2)nc(CN2CCN(C(C)=O)CC2)n3C)cc1`, the “activity, negative = inhibition” value was -4.28%.

For the compound `O=C(O)c1ccc(/C=N\N=C2c3ccccc3-c3ccccc32)cc1`, the AC50 was 126 nM (active).

For the compound `O=C(CN1CCN(S(=O)(=O)c2ccccc2)CC1)NC(=O)NCc1ccccc1`, the “activity, negative = inhibition” value is -22.6%.
